Bioassay records (PubChem BioAssay)
Shown are actives, neighbours in structure and some others; about 31% of the full set was active somewhere.
CYP2C9 inhib = human CYP2C9 inhibition; P11712; 20% of 96,000 active; CYP2C9 Supersomes, luciferin-H conversion, luminescence; inhibition, % at 5 µM;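 active = blocking of liver enzyme CYP2C9 beyond about 50% at 5 µM, limit read from the data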
CYP2C9 activ = activators of human CYP2C9. recombinant CYP2C9, luciferin-H conversion, luminescence; hits give high values; factor 1 = untreated enzyme, 0 = blocked. 1.4% of 96,000 active. P11712. activation factor at 5 µM. AID 1024;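 active = activation factor of 2 or more for CYP2C9 at a 5 µM dose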;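 note: 0 = sulfaphenazole-blocked wells and 1 = vehicle-only wells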
CYP2C19 inh = human CYP2C19 inhibition; CYP2C19 Supersomes, luciferin-H EGE luminescence, 30 min; 21% of 96,000 active; AID 778; P33261; inhibition, % at 5 µM;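 active = CYP2C19 inhibition above a set limit at 5 µM in the primary screen, cut at about 50% in these data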;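 note: plate controls were negative control wells for no effect and 2.5 mM tranylcypromine positive control for full effect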
Target sequence (P33261 whole entry, looked up): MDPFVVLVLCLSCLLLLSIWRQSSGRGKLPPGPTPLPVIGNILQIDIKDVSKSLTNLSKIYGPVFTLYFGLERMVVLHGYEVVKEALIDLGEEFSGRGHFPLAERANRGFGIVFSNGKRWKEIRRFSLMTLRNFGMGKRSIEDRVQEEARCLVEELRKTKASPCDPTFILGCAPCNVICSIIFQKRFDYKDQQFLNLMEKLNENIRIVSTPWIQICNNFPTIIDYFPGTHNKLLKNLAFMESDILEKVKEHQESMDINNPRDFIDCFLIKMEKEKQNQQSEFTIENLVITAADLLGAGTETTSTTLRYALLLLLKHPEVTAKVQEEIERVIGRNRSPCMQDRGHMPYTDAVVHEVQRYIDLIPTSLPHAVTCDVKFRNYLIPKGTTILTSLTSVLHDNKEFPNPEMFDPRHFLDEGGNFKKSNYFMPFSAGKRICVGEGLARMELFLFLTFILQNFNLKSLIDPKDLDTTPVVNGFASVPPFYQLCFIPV
CYP2C19 activ = activators of human cytochrome P450 2C19. P33261. recombinant CYP2C19, luciferin-H EGE luminescence; hits give high values; 0 = fully inhibited enzyme, 1 = untreated enzyme. activation factor at 5 µM. 96,000 tested, under 10 active;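 active = activation factor of at least 2 at 5 µM in the primary screen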;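 note: 0 = wells with 2.5 mM tranylcypromine and 1 = vehicle-only wells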
* hit, by the source's call.

SMILES	CYP2C9 inhib	CYP2C9 activ	CYP2C19 inh	CYP2C19 activ
Cc1cc(NC(=O)CCC(=O)N(CCC(C)C)C(C(=O)NC2CCCC2)c2cccnc2)no1 (stereo not drawn)	24	0.8	28	0.7
O=C(NCCCCCCNC(=O)N1CCCCCC1)N1CCCCCC1	7	0.9	1	1
CSc1nnc(-c2ccccc2N=Cc2c(C)[nH]n(-c3ccccc3)c2=O)c(=O)[nH]1	32	0.7	-2	1
CN(C)c1ccc(C2CC(=O)NC3=C2C(=O)CC(C)(C)C3)cc1 (stereo not drawn)	8	0.9	61*	0.4
CCc1ccc(NC(=O)C(C)Oc2nnc(-c3cccs3)c(-c3cccs3)n2)cc1 (stereo not drawn)	68*	0.3	-14	1.1
CCOC(=O)C1CCN(S(=O)(=O)c2ccc(Br)c(OCC)c2)CC1	-13	1.1	40	0.6
O=C(NC1CCCCC1)C1CCN(S(=O)(=O)N2CCCCCC2)CC1	9	0.9	0	1
CCC(CC)NC(=O)COC(=O)c1ccc(OCC(=O)Nc2ccccc2OC)c(OC)c1	44	0.6	71*	0.3
CC(C)CC(NC(=O)OC(C)(C)C)C(=O)NC(C(=O)N1CCCC1C(N)=O)C(C)C (stereo not drawn)	-12	1.1	-10	1.1
COC(=O)c1nn(C23CC4CC(CC(C4)C2)C3)c2c1C(=O)N(c1ccc(F)cc1)C2=O	-5	1.1	-10	1.1
COc1c(Cl)cc(C(=O)Nc2ccccc2-c2ccccc2)cc1Cl	43	0.6	32	0.7
CCOC(=O)CSc1nnc(SCCN2C(=O)c3ccccc3C2=O)s1	83*	0.2	42	0.6
CCCn1nnnc1SCC(=O)Nc1cccc(NC(=O)c2ccco2)c1	60*	0.4	75*	0.2
O=C(CN1CCCC1)N1CCCc2c1c(=O)oc1ccc(OCc3ccccc3)cc21	31	0.7	19	0.8
CN(CC(=O)NC1CCCCC1)S(=O)(=O)c1ccc(Cl)cc1	4	1	6	0.9
COC(=O)c1sccc1-c1ccc(/C=N/OC(=O)c2ccccc2)o1	18	0.8	5	1
Cn1c(SCc2nc(-c3ccc(Cl)cc3)no2)nnc1-c1ccco1	56*	0.4	60*	0.4
O=C(Nc1ccc(Cl)cc1)OCc1cncs1	89*	0.1	98*	0
CCOc1ccc(-c2nnn(CC(=O)NCCc3c[nH]c4ccccc34)n2)cc1	1	1	5	0.9
O=C(O)C1CSC(c2ccncc2)N1 (stereo not drawn)	73*	0.3	59*	0.4
COc1cc(NC2=CC(=O)CC(C)(C)C2)cc(OC)c1OC	9	0.9	-1	1
Cc1cc(N2CCCCC2)n2ncc(-c3ccc(Cl)cc3)c2n1	57*	0.4	29	0.7
Cc1ccc(-n2nc(C)c(C3C(C#N)=C(N)OC4=C3C(=O)CC(C)(C)C4)c2Cl)cc1 (stereo not drawn)	11	0.9	7	0.9
CCc1nc2cc(CC(=O)O)ccc2o1	20	0.8	-3	1
O=C(N1CCCCCC1)N1CCN(S(=O)(=O)c2ccccc2)CC1	8	0.9	8	0.9
SMILES	CYP2C9 inhib	CYP2C9 activ	CYP2C19 inh	CYP2C19 activ
CCOC(=O)c1c(NC(=O)C2c3ccccc3Oc3ccccc32)sc(C(=O)N(CC)CC)c1C	98*	0	39	0.6
O=C(CN1CCN(Cc2ccccc2Cl)C1=O)N1CCCCCC1	-47	1.5	59*	0.4
O=C(CSc1n[nH]c(-c2ccccc2)n1)c1ccc(O)c(O)c1	56*	0.4	64*	0.4
COCCCNC(=O)C1CCCN(C(=O)Nc2ccc(OC)cc2)C1 (stereo not drawn)	8	0.9	-7	1.1
CSc1ccccc1NC(=O)CN(C1CCCCC1)S(C)(=O)=O	90*	0.1	93*	0.1
COC(=O)c1ccccc1NC(=O)CN1CCC(n2nnc3cc(F)ccc32)CC1	20	0.8	35	0.6
Cc1ccccc1OCCSc1nnc(-c2ccncc2)n1C	86*	0.1	97*	0
O=C(NCCOC(=O)c1ccc(Cl)cc1)c1cccnc1	19	0.8	23	0.8
O=C(NC(=S)N(Cc1ccccc1)Cc1ccccc1)c1ccccc1F	53*	0.5	22	0.8
CCC(C)NC(=O)C1CCN(S(=O)(=O)c2ccc(OC)cc2)CC1 (stereo not drawn)	-14	1.1	19	0.8
c1ccc(SCCc2ccncc2)cc1	81*	0.2	95*	0
CCCn1c(SCC(=O)NC2CCCCC2C)n[nH]c1=O (stereo not drawn)	-19	1.2	-24	1.2
CCOC(=O)C(CSCC(=O)c1ccc(Br)cc1)NC(=O)OC(C)(C)C (stereo not drawn)	82*	0.2	93*	0.1
COc1ccc(OC)c(S(=O)(=O)NCCc2ccccc2)c1	69*	0.3	87*	0.1
COc1ccc(OCCSc2nnc(-c3ccccc3)n2N)cc1	3	1	22	0.8
O=S(=O)(c1ccccc1)N1N=C(c2cccs2)CC1c1ccc(Br)cc1 (stereo not drawn)	52*	0.5	21	0.8
Cc1ccc(C(=O)N2CCN(c3cc4c(cc3[N+](=O)[O-])n(C)c(=O)n4C)CC2)cc1	36	0.6	0	1
O=C(CSc1ccc(F)cc1)N1CCC(c2nc3ccccc3s2)CC1	33	0.7	24	0.8
Cc1cccc(N2C(N)=C(C#N)C(C#N)(C#N)C2c2ccccc2)c1 (stereo not drawn)	55*	0.5	20	0.8
COCCNC(C)C(=O)Nc1ccc(Br)cc1 (stereo not drawn)	0	1	17	0.8
Cc1csc(NC(=O)c2sc3nc(-c4cccs4)ccc3c2N)n1	81*	0.2	59*	0.4
CN(CC(=O)Nc1ccccc1N1CCOCC1)S(=O)(=O)c1ccc(Cl)cc1	6	0.9	21	0.8
CCOC(=O)c1c(N)sc(C(=O)N(C)C)c1C	-32	1.3	47	0.5
Cc1cccn2c(=O)c(/C=C(\C#N)S(=O)(=O)c3ccccc3)c(N3CCN(C)CC3)nc12	75*	0.2	-10	1.1
COc1ccc(N(CC(=O)NCc2cccs2)S(=O)(=O)c2c(C)nn(C)c2C)cc1	32	0.7	72*	0.3
SMILES	CYP2C9 inhib	CYP2C9 activ	CYP2C19 inh	CYP2C19 activ
Cc1cc(NC(=O)Cn2nc(C(F)(F)F)c3c2CCC3)no1	2	1	-1	1
O=C(CCN1CCN(c2ccc(Cl)cc2)CC1)Nc1ccccc1F	51*	0.5	32	0.7
Cc1ccc2nc(SCC(=O)N3CCOCC3)[nH]c2c1	9	0.9	68*	0.3
COC(=O)c1[nH]c2cccc(OC)c2c1NC(=O)C(C)N1CCC(C)CC1 (stereo not drawn)	-125	2.3*	18	0.8
O=C(NCc1ccccc1F)C1CCCN1C(=O)NCc1ccccc1 (stereo not drawn)	2	1	20	0.8
COc1ccc(NC(=O)CSc2nnc(-c3ccoc3C)n2CCc2ccccc2)cc1	89*	0.1	88*	0.1
Cc1cc(NC(=O)CSc2nc3cc4c(cc3c(=O)n2CCc2ccccc2)OCO4)no1	46	0.5	59*	0.4
CC1CCCCN1CCCNC(=O)c1ccc2c(=O)n(CCc3ccccc3)c(=O)[nH]c2c1 (stereo not drawn)	79*	0.2	87*	0.1
Cc1ccc(C)c(NC(=O)c2ccccc2O)c1	51*	0.5	33	0.7
N#Cc1cc2c([nH]c1=S)CCCCCC2	-2	1	-11	1.1
